This is an account of results in article PMC7862700, “An all-to-all approach to the identification of sequence-specific readers for epigenetic DNA modifications on cytosine”.

Common to all, as to test: DAPPL (digital affinity profiling via proximity ligation, sequencing); 10 mM Tris-HCl pH 7.5, 50 mM NaCl, 1 mM DTT, 4% glycerol, room temperature, 30 min; GST-TFs on glutathione beads, 16-mer random dsDNA library, 0.1% formaldehyde crosslink after washing; high values mean tight binding
The target in one assay is T1, FLI1 (Homo sapiens, UniProt Q01543 1-452).
T1 sequence: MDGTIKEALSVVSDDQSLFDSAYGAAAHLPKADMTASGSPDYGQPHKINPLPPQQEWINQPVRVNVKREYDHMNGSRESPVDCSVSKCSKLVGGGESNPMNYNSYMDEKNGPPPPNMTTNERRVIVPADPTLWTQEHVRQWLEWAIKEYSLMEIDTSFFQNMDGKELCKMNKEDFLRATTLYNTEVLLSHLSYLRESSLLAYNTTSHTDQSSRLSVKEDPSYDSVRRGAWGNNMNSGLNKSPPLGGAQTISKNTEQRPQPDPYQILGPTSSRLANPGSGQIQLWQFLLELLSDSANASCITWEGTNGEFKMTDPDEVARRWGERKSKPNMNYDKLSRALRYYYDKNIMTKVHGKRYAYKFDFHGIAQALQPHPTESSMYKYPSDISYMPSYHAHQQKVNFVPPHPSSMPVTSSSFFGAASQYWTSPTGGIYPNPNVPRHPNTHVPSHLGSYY
The note with it: protein: recombinant; tags: N-terminal GST; dsDNA, one strand shown. The method, boiled down:
(§1)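 Yeast served to express human transcription factors as GST fusions, which were then captured on glutathione beads and labelled with DNA barcodes. Pooled with a tag-only sample, they were incubated with 200 nmole of a 16-mer random double-stranded DNA library for 30 min at room temperature in Tris/NaCl/DTT/glycerol buffer, washed, crosslinked with 0.1% formaldehyde, ligated by proximity, amplified by PCR and sequenced. Dividing each hexamer's read frequency for a factor by its frequency for the tag-only sample gives the binding signal.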

The next assay deals with T2, ELK1 (Homo sapiens, UniProt P19419 1-428).
T2 sequence: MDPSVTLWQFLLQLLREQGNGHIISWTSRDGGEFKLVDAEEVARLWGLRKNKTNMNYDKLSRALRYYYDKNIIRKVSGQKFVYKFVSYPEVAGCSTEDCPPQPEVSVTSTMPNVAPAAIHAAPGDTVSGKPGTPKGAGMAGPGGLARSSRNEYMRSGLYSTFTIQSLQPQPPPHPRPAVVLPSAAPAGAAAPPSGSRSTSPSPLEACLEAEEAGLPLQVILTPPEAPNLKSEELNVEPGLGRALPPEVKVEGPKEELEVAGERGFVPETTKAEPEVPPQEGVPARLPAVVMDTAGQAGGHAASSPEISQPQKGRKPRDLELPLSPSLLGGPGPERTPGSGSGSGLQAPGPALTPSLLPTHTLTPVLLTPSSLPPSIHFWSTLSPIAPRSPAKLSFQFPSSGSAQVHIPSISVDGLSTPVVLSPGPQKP
The note with it: protein: recombinant; tags: N-terminal GST; dsDNA, one strand shown. The method, boiled down: as §1

The next assay addresses T3, GABPA (Homo sapiens, UniProt Q06546 1-454).
T3 sequence: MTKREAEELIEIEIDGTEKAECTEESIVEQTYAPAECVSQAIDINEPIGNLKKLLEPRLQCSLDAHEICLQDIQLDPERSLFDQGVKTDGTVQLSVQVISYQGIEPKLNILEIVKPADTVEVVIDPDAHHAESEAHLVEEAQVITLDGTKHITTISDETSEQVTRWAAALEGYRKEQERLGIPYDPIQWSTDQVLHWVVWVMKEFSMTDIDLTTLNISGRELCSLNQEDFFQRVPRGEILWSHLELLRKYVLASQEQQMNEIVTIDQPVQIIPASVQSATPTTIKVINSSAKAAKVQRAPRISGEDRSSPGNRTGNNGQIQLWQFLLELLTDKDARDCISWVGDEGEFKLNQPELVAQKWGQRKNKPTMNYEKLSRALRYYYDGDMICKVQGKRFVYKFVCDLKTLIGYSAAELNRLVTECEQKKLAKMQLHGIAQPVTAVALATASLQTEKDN
To be noted: protein: recombinant; tags: N-terminal GST; dsDNA, one strand shown. Summed up: as §1

The next assay has as its target T4, ERG (Homo sapiens, UniProt P11308 1-479).
T4 sequence: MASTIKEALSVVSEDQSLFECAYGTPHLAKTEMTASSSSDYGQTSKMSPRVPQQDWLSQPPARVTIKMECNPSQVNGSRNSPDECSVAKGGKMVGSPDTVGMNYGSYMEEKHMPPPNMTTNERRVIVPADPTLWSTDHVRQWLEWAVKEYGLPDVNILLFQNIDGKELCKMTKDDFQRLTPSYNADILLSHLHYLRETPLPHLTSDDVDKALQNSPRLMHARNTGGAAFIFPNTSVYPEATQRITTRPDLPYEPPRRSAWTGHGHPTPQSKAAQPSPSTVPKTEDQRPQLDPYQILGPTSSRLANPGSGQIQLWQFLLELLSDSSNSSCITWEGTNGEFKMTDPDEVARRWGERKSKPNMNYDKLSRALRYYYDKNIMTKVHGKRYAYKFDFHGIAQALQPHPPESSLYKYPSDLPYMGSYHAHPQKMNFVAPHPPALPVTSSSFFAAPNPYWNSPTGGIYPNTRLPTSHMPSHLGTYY
The note with it: protein: recombinant; tags: N-terminal GST; dsDNA, one strand shown. The method, boiled down:
as §1

The target of another assay is ELF1 (Homo sapiens, UniProt P32519 1-619). To be noted: protein: recombinant; tags: N-terminal GST; dsDNA, one strand shown. Summed up: as §1
Sequence of ELF1 (P32519 whole entry): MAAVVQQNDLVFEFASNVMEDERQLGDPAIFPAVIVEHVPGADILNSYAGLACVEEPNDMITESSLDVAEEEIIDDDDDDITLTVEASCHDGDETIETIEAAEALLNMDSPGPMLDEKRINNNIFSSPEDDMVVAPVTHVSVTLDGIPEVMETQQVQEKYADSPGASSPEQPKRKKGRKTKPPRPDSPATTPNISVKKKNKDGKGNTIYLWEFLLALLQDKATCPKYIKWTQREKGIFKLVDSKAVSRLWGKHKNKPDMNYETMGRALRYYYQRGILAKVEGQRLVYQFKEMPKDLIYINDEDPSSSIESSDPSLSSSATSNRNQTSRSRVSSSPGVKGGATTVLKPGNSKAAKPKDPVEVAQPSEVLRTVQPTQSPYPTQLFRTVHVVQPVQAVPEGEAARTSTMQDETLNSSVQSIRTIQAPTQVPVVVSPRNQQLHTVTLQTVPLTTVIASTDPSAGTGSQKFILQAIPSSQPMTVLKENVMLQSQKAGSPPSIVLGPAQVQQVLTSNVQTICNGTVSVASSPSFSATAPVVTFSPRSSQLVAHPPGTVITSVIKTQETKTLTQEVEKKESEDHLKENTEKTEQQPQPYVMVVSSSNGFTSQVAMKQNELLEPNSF
The next assay addresses T5, EHF (Homo sapiens, UniProt Q9NZC4 1-300).
T5 sequence: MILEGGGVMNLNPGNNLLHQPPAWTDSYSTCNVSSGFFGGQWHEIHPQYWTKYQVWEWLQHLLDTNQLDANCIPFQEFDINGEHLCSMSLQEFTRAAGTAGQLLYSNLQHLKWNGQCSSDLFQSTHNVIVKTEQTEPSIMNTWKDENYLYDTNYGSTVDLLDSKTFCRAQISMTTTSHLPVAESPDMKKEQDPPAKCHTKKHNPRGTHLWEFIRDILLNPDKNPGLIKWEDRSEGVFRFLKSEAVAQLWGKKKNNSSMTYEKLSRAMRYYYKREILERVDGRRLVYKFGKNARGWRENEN
To be noted: protein: recombinant; tags: N-terminal GST; dsDNA, one strand shown. Summed up: as §1

In another assay the target is SPI1 (Homo sapiens, UniProt P17947 1-270). The note with it: protein: recombinant; tags: N-terminal GST; dsDNA, one strand shown. Summed up: as §1
The target in a further assay is SPIB (Homo sapiens, UniProt Q01892 1-262). To be noted: protein: recombinant; tags: N-terminal GST; dsDNA, one strand shown. Summed up:
as §1

The next assay deals with T6, ELK3 (Homo sapiens, UniProt P41970 1-407).
T6 sequence: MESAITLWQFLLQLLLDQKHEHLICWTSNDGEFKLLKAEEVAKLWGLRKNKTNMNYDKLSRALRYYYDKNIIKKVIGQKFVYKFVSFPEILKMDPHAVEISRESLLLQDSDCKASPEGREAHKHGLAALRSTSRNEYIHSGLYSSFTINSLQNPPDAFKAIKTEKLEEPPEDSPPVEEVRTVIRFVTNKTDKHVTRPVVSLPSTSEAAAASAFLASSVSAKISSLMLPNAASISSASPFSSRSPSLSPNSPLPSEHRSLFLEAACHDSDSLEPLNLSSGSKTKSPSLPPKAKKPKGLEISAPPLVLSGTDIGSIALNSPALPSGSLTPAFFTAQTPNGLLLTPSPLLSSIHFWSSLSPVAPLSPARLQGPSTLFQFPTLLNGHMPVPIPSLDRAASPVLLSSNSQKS
To be noted: protein: recombinant; tags: N-terminal GST; dsDNA, one strand shown. The method, boiled down:
as §1

The next assay concerns the target T7, FEV (Homo sapiens, UniProt Q99581 1-238).
T7 sequence: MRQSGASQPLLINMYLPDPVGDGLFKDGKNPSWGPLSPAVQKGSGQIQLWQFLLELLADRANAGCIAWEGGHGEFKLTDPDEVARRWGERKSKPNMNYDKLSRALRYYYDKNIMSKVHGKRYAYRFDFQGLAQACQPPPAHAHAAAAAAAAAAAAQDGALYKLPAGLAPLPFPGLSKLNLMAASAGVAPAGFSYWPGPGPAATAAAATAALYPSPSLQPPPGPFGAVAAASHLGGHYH
The note with it: protein: recombinant; tags: N-terminal GST; dsDNA, one strand shown. Summed up: as §1

A further assay concerns the target ETV5 (Homo sapiens, UniProt P41161 1-510). The note with it: protein: recombinant; tags: N-terminal GST; dsDNA, one strand shown. The method, boiled down:
as §1

The target of another assay is HSF1 (Homo sapiens, UniProt Q00613 1-529). The note with it: protein: recombinant; tags: N-terminal GST; chain copies: 3; dsDNA, one strand shown. The method, boiled down:
as §1

Another assay deals with T8, SPIC (Homo sapiens, UniProt Q8N5J4 1-248).
T8 sequence: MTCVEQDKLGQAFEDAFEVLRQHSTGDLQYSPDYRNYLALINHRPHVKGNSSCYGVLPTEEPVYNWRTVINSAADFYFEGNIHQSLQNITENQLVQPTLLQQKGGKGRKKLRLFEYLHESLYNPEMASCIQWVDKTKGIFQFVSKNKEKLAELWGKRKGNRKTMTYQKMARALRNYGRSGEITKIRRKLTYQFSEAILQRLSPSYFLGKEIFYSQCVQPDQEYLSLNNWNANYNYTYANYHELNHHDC
To be noted: protein: recombinant; tags: N-terminal GST; dsDNA, one strand shown. The method, boiled down: as §1

In the next assay the target is ELF4 (Homo sapiens, UniProt Q99607 1-663). The note with it: protein: recombinant; tags: N-terminal GST; dsDNA, one strand shown. The method, boiled down:
as §1

Another assay concerns the target T9, ELK4 (Homo sapiens, UniProt P28324-2 1-405).
T9 sequence: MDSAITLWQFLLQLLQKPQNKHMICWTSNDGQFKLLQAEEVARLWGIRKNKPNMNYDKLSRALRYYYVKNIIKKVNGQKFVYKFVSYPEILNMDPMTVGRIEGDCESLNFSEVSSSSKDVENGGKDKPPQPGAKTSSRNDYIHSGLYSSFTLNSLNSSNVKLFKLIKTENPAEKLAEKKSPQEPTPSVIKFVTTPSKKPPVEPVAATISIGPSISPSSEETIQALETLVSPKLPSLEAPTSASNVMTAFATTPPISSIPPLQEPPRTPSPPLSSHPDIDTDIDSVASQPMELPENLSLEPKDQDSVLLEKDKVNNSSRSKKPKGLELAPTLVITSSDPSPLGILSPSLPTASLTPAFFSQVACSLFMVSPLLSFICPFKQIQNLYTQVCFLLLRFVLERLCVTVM
To be noted: protein: recombinant; tags: N-terminal GST; dsDNA, one strand shown. The method, boiled down:
as §1

A further assay concerns the target T10, ETV2 (Homo sapiens, UniProt O00321 1-342).
T10 sequence: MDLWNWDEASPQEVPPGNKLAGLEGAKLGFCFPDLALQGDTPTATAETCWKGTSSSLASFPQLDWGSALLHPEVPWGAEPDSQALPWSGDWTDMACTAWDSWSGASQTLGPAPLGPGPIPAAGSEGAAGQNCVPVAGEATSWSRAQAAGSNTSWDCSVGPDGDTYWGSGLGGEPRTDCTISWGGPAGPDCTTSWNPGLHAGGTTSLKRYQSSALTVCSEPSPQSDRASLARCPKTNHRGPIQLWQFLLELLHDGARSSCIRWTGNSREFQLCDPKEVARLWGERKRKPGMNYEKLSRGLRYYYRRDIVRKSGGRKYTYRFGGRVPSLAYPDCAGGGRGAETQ
The note with it: protein: recombinant; tags: N-terminal GST; dsDNA, one strand shown. Summed up:
as §1

For the next assay, the target named is T11, ELF3 (Homo sapiens, UniProt P78545 1-371).
T11 sequence: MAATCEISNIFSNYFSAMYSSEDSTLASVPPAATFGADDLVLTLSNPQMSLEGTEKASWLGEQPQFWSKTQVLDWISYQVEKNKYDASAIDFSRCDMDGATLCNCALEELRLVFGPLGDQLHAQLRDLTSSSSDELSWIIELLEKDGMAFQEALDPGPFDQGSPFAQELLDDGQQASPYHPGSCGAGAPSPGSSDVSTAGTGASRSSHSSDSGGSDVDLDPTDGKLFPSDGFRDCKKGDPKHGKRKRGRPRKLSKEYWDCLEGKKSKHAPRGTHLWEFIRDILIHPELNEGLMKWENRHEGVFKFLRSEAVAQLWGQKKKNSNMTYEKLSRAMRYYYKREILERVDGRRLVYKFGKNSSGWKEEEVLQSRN
The note with it: protein: recombinant; tags: N-terminal GST; dsDNA, one strand shown. The method, boiled down:
as §1

The target in another assay is CRX (Homo sapiens, UniProt O43186 1-299). The note with it: protein: recombinant; tags: N-terminal GST; dsDNA, one strand shown. Summed up:
as §1

The next assay concerns the target ETV1 (Homo sapiens, UniProt P50549 1-477). To be noted: protein: recombinant; tags: N-terminal GST; dsDNA, one strand shown. The method, boiled down: as §1

Sequence of SPIB (Q01892 whole entry): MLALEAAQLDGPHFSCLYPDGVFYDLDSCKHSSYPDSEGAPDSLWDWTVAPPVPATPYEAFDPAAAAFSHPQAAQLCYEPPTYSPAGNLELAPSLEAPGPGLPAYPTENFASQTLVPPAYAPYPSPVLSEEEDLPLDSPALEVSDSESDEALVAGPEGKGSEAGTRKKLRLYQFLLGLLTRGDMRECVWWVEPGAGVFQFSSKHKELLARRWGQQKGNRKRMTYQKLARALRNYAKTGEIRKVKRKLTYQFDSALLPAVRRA
Sequence of HSF1 (Q00613 whole entry): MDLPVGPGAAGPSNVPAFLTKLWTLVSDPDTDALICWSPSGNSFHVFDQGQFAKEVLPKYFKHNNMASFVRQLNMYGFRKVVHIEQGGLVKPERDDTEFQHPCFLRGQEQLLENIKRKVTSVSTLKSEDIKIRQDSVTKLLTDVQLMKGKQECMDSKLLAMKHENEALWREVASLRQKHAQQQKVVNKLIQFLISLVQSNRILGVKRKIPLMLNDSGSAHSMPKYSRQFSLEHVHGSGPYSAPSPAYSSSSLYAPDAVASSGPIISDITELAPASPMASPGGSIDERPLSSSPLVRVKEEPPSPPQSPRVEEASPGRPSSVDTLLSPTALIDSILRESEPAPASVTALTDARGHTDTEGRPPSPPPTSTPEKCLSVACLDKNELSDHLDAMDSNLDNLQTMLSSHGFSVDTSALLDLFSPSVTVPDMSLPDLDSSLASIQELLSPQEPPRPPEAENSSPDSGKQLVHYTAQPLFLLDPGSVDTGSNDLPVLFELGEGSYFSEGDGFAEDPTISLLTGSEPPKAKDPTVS
Sequence of ELF4 (Q99607 whole entry): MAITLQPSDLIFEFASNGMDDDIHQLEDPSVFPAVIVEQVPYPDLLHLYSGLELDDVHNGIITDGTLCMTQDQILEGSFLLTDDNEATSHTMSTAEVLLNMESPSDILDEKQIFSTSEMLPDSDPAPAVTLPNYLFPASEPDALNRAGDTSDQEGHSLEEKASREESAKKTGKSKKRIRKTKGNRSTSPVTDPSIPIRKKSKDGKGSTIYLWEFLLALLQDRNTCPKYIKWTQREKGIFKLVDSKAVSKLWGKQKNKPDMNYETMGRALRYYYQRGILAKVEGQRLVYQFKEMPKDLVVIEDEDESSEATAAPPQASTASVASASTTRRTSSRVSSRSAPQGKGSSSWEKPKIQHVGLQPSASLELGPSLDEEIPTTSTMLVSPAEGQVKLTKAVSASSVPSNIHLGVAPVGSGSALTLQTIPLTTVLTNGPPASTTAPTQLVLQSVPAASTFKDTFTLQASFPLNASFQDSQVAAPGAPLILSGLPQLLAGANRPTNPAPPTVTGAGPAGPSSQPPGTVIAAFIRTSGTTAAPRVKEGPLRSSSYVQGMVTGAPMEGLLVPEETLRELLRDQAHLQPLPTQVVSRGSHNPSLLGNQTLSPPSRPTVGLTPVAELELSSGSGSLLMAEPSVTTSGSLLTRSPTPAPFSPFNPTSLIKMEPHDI
Sequence of ETV1 (P50549 whole entry): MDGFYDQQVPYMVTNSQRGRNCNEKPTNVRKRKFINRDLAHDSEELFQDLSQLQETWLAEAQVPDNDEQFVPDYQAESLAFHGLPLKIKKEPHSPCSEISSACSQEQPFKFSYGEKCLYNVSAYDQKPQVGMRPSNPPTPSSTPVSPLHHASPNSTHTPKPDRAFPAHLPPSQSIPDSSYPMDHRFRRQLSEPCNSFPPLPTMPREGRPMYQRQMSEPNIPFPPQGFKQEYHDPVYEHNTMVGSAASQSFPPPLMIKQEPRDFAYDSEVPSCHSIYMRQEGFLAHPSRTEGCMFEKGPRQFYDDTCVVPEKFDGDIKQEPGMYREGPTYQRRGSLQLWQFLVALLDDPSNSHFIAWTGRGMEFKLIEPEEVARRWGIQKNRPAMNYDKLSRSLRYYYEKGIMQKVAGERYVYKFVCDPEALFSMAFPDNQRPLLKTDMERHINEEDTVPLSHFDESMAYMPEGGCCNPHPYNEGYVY
Sequence of ETV5 (P41161 whole entry): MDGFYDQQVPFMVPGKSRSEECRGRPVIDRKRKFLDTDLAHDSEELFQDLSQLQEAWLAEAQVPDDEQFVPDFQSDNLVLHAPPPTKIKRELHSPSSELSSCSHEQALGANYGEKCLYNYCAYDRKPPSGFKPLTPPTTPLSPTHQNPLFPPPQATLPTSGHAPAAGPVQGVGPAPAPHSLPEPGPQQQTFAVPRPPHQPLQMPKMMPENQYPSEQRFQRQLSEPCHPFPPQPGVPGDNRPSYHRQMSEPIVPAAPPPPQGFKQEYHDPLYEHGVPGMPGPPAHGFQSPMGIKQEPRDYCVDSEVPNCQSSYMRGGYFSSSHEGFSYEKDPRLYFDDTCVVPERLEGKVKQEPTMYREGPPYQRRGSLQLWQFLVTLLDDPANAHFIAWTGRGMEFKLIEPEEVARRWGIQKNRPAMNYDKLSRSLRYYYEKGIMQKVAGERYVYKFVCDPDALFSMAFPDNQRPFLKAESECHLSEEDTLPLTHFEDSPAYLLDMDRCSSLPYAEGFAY
Sequence of CRX (O43186 whole entry): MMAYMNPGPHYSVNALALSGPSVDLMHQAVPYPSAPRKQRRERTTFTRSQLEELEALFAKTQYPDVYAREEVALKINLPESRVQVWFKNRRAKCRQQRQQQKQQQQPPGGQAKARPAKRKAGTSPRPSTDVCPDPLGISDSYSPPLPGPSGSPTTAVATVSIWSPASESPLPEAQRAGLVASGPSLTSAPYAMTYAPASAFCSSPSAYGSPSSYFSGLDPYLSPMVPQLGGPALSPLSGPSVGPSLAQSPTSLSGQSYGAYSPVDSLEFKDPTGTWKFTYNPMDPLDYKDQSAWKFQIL

As to TTGCAA, the binding signal is 1.14 fold enrichment (6-mer frequency, TF over GST control) with FLI1; 1.28 fold enrichment (6-mer frequency, TF over GST control) in the assay with ELK1; 1.2 fold enrichment (6-mer frequency, TF over GST control) with GABPA; 1.08 fold enrichment (6-mer frequency, TF over GST control) with ERG; 1.18 fold enrichment (6-mer frequency, TF over GST control) with ELF1; 1.2 fold enrichment (6-mer frequency, TF over GST control) with EHF. The binding signal was 1.04 fold enrichment (6-mer frequency, TF over GST control) in the assay with SPI1; 1.15 fold enrichment (6-mer frequency, TF over GST control) with SPIB; 1.29 fold enrichment (6-mer frequency, TF over GST control) in the assay with ELK3; 1.12 fold enrichment (6-mer frequency, TF over GST control) in the assay with FEV; 1.17 fold enrichment (6-mer frequency, TF over GST control) in the assay with ETV5; 1.07 fold enrichment (6-mer frequency, TF over GST control) in the assay with HSF1. Further, the binding signal in the assay with SPIC was 1.09 fold enrichment (6-mer frequency, TF over GST control); in the assay with ELF4, 1.19 fold enrichment (6-mer frequency, TF over GST control); with ELK4 it was 1.21 fold enrichment (6-mer frequency, TF over GST control); with ETV2 it was 1.22 fold enrichment (6-mer frequency, TF over GST control); with ELF3, 1.13 fold enrichment (6-mer frequency, TF over GST control); in the assay with CRX it was 1.12 fold enrichment (6-mer frequency, TF over GST control). The binding signal in the assay with ETV1 is 1.27 fold enrichment (6-mer frequency, TF over GST control).
